# VP16 counter – inhibits Gal4-VP16 luciferase reporter, ROR gamma counter-screen. AID 2546. Potency, µM (titrated, usually from 53.6 µM), actives largely listed as inhibitors. hit rate 3.5% among 310,000. Drosophila S2 Gal4-VP16 UAS-luciferase, luminescence, 20 h;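 also: Gal4-VP16 expression switched on by copper sulfate through the metallothionein promoter; nearly all actives have a fitted effect of over 50% in size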
# RORg inh – blocks mouse ROR gamma transcriptional activity; hit rate 5.4% among 310,000; Drosophila S2 Gal4-RORgamma UAS-luciferase reporter, 20 h; P51450; Potency, µM (highest dose often 53.6 µM), usual class: inhibitors; AID 2551; also: nearly all actives have a fitted effect of over 60% in size
# Target sequence (P51450 whole entry, looked up, the tested form may be a part): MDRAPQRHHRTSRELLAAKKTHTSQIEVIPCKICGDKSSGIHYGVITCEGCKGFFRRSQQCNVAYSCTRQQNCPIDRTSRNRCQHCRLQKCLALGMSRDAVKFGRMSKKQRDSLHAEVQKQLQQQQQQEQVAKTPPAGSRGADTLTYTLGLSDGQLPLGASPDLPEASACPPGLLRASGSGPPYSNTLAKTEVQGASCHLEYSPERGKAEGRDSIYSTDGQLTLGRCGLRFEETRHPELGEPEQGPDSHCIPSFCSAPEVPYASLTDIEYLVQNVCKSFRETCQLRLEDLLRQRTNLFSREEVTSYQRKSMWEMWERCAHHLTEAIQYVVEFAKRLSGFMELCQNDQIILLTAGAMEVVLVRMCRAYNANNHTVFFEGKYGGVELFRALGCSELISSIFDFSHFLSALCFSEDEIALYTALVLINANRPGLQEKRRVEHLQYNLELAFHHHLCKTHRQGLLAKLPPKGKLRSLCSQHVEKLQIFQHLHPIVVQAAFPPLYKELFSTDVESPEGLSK
#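 Luciferase reporter read in Schneider cells carrying Gal4-RORγ (mouse) and UAS-Photinus luciferase; cells given compound 1 h before 700 uM copper sulfate induction, then incubated 20 h at ambient temperature.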
# Mito fusion yeast – blocks mitochondrial division or promotes mitochondrial fusion; S. cerevisiae fusion-defective mutant growth rescue, CellTiterGlo 48 h; hit rate 0.23% among 320,000; AID 485298; Potency, µM (top dose mostly 46.1 µM), hits mostly activators; also: nearly all actives have a fitted effect of over 45% in size
#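 Yeast fusion mutant, YPEG (non-fermentable carbon), compound, 48 h at 37C non-permissive; CellTiterGlo added, 10 min RT, luminescence read. Rescued growth = division inhibition.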
# uPA generation – blocks generation of uPA at the cell surface | Potency, µM (doses to about 38.3 µM), most hits filed as inhibitors | cell surface uPA generation assay, qHTS | hit rate 0.31% among 330,000; active = well fitted inhibition curve with a large enough effect; inconclusive = small, poorly fitted or top-dose-only effect; inactive = no such curve, though single readings can be large or run the other way; tested in mouse RAW 264.7 cells; also: nearly all actives have a fitted effect of over 55% in size
# BCR signal inh – chronic active BCR signaling inhibition | ABC-DLBCL IkBa-CBG/CBR reporter, luminescence ratio, 4 h | Potency, µM (top dose mostly 46.1 µM), most hits filed as inhibitors | hit rate 0.05% among 340,000; active = well fitted inhibition curve with a large enough effect in the signal ratio, with a control signal flat, not every such curve was filed as active; inconclusive = small, poorly fitted or top-dose-only effect, or effect the other way, or a change in a side signal; the % refers to the signal ratio
#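 Cell line TMD8 (human ABC DLBCL), stably expressing tet-inducible CBG68-IkBa fusion and CBR; IMDM/0.5% FBS; cpd up to 46 uM; dox induction, 4 h, 37C/5% CO2; dual luminescence; green/red ratio; MG132 control.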
# a7 integrin act – integrin-mediated muscular dystrophy alleviation activation | alpha7betagal myoblasts, beta-gal FDG fluorescence, 48 h | Potency, µM (titrated, usually from 38.3 µM), usual class: activators | hit rate 0.064% among 350,000; also: nearly all actives have a fitted effect of over 60% in size
#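 alpha7betagal+/- myoblasts (passage 13, 250/well) treated 48 h at 37C with compounds at 1:260 dilution of DMSO stock. Lysed, then beta-galactosidase activity read as FDG fluorescence (ex 480/em 540) after 30 min, with pre-read for autofluorescence.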
# A number is an active result; n = inactive; u = inconclusive; x = not tested or not shown; [ ] = remark or other dose. An excerpt weighted towards active compounds, which were near 5.5% of everything screened. Unless noted, calls follow the shape of the dose curve; as a rule, active = well fitted curve in the direction sought with a large enough effect; inconclusive = small, poorly fitted or top-dose-only effect, or another doubt; inactive = no such curve, though single readings can be large; an effect the other way counts as inactive or inconclusive.
SMILES,VP16 counter,RORg inh,Mito fusion yeast,uPA generation,BCR signal inh,a7 integrin act
O=C(NCCc1nc2ccccc2[nH]1)c1ccc(Br)o1,n,n,n,n,n,n
Cc1cc(C)n(-c2nc(NCCC(C)C)c3c4c(sc3n2)COC(C)(C)C4)n1,n,0.63µM,n,n,n,n
O=C(CSc1nnc(C2CC2)n1C1CC1)c1ccc(Br)s1,x,x,x,n,n,n
COCCNC(=S)Nc1ccccn1,u,18µM,n,n,n,n
COCCn1c(C23CC4CC(CC(C4)C2)C3)n[nH]c1=S,1.1µM,4µM,n,n,u,n
O=C(CC1C(=O)CCCC1=O)c1ccccc1,u,10µM,n,n,u,n
COc1ccc(CC(=O)Nc2ccncc2Cl)cc1,n,n,n,n,n,n
O=C(Nc1ccc(F)cc1)c1cc(-c2ccccn2)nc2c(Cl)cccc12,n,13µM,n,n,n,n
COc1cccc([C@@H]2Oc3ccc(OC)cc3C[C@H]2OC(=O)NS(=O)(=O)c2ccc(F)cc2)c1,n,n,x,x,x,x
O=C(Nc1ncc(Cc2ccc(C(F)(F)F)cc2)s1)c1ccc(-c2cccc([N+](=O)[O-])c2)o1,7.1µM,5.6µM,n,n,n,n
CCOC(=O)c1c(C)[nH]c(N=Nc2cccc(C)c2)c1C,n,n,n,n,n,u
CC(=O)Nc1cccc(/C(C)=N/NC(N)=S)c1,n,u,n,n,n,n
Cn1nc(C(=O)Nc2nc(-c3ccccn3)cs2)c2ccccc2c1=O,x,x,n,n,u,n
Cc1cc(C)c2c(NC(=S)NC(=O)c3ccccc3)n[nH]c2n1,u,5.6µM,n,n,n,n
CC(=O)OCC(NC(=O)C1CCCN1C(=O)OC(C)(C)C)C1OC(n2ccc(=O)[nH]c2=O)C(OC(C)=O)C1OC(C)=O (stereo not given),n,n,x,x,x,x
C[C@@H](C(=O)Nc1nc(-c2ccccn2)cs1)N1C(=O)C2CCCCC2C1=O (stereo not given in full),u,13µM,n,n,u,n
CSc1ccc(CCCCCCOC(=O)C(C)(C)C)cc1,x,x,n,n,n,n
O=C(NC(=S)NCCN1CCOCC1)c1ccc(Cl)cc1Cl,u,4µM,n,n,n,n
O=C(N/N=C/c1c[nH]c2ccccc12)c1ccc(Br)cc1,u,u,n,n,n,n
O=C(N/N=C/C1CC=CCC1)c1ccc(O)cc1O (stereo not given),2.8µM,1.1µM,n,n,u,n
O=C(NNC(=O)c1nc(Cl)ccc1Cl)c1ccc(F)cc1,u,11.2µM,n,n,u,n
Oc1ccc(/C=N/N=C/c2ccc(O)c(O)c2)cc1O,u,n,n,n,u,n
Cc1ccc(N2C(=O)CC(Sc3nc(C)cc(C)n3)C2=O)cc1 (stereo not given),n,u,n,5µM,n,n
O=C(N/N=C\c1c(O)ccc2ccccc12)c1cncc(Br)c1,4.5µM,5µM,n,n,n,n
N[C@@H](CCCCNC(=O)CCCC[C@@H]1SC[C@H]2NC(=O)N[C@H]12)C(=O)O,n,n,x,x,x,x
SMILES,VP16 counter,RORg inh,Mito fusion yeast,uPA generation,BCR signal inh,a7 integrin act
Oc1ccccc1N=Cc1c(O)ccc2oc3c(c12)CCCC3,10µM,3.16µM,n,4.47µM,n,n
COc1ccc(Cl)cc1-c1ccc(C(=O)O)o1,n,n,x,x,x,x
Cc1cc(N/N=C/c2ccc(O)cc2)c2cccc(C)c2n1,18µM,u,n,u,u,n
CC[C@H](C)[C@H](NC(=O)[C@H](CC(=O)O)NC(=O)[C@H](CC(C)C)NC(=O)[C@H](NC(C)=O)C(c1ccccc1)c1ccccc1)C(=O)N[C@H](C(=O)N[C@@H](Cc1c[nH]c2ccccc12)C(=O)O)[C@@H](C)CC,n,n,x,x,x,x
CCc1ccccc1NC(=O)CN1CCN(C(=O)CNC(=O)c2ccc(-c3ccccc3)cc2)CC1,x,x,n,3.2µM,n,n
CN(C)CCNCCCOc1ccccc1-c1ccccc1,n,n,n,x,n,x
CC(=O)NC(c1ccco1)c1ccc2cccnc2c1O (stereo not given),11µM,3.5µM,n,n,u,n
COc1ccc(/C=C2\SC(=N)N(c3nccs3)C2=O)cc1OC,u,0.13µM,n,n,u,n
O=C(NC(=S)Nc1ccc2oc(-c3cccnc3)nc2c1)c1cccc(Cl)c1,n,20µM,n,n,n,n
O=C(NCc1ccccn1)C1CCC(=O)N1C1CCCC1 (stereo not given),x,x,x,n,x,n
O=C(NNC(=O)c1ccc2ccccc2c1O)c1cccs1,u,16µM,n,n,u,n
Cc1cccc(N=C2NN=C(c3c(C)[nH]c4ccccc34)CS2)c1,u,n,n,n,u,n
O=C(N/N=C1\CCc2ccccc21)c1ccccc1O,u,u,n,n,u,n
O=C(Cn1nc(C(F)(F)F)c2c1CCCC2)Nc1ccc(Br)cc1,x,x,n,x,n,x
O=C(c1cnc(N2CCN(c3ccccn3)CC2)c2ccccc12)N1CCN(c2cccc(Cl)c2)CC1,1.58µM,u,n,n,n,n
COc1ccc2nc(N/C(N)=N/C(=S)Nc3ccc(C)c(C)c3)nc(C)c2c1,u,0.794µM,n,x,n,x
COc1ccc(-n2c(=O)c3c4c(sc3n(CC(=O)Nc3cc(C)[nH]n3)c2=O)CCC4)c(OC)c1,n,n,n,n,n,n
Cc1cc(C2=NNC(=NC3CC3)SC2)c(C)n1-c1ccccc1,6.3µM,2.5µM,n,u,n,n
CCc1cc(-c2[nH]ncc2-c2ccc(OC)cc2)c(O)cc1O,n,n,n,n,u,n
CC[C@H](C)[C@H](NC(=O)[C@H](C)NC(=O)CNC(=O)[C@H](CCCN=C(N)N)NC(=O)[C@H](C)NC(=O)[C@H](CC(C)C)NC(=O)[C@H](CCC(=O)O)NC(=O)[C@H](CC(C)C)NC(=O)[C@H](C)NC(=O)[C@@H](N)CCC(=O)O)C(=O)N[C@@H](Cc1ccccc1)C(=O)N[C@@H](CCC(N)=O)C(=O)N[C@@H](C)C(=O)O,n,n,x,x,x,x
COc1ccc2c(c1)CCC/C2=N\Nc1nc(C(=O)NN)cs1,13µM,3.5µM,n,n,u,n
Cc1cc(C)n(-c2nc3ccccc3c(=O)n2OCC(=O)N(C)C)n1,n,n,n,n,n,n
Oc1c(N=NC(=S)Nc2ccccc2F)c2ccccc2n1Cc1ccccc1Cl,6.3µM,2.2µM,n,n,u,n
COCCn1cc(C(=S)N2CCOCC2)c2ccccc21,n,n,n,n,n,n
CC(C)(C)C(=O)NC(NC(=S)Nc1sc2c(c1C#N)CCCC2)C(Cl)(Cl)Cl (stereo not given),u,10µM,n,n,n,n
SMILES,VP16 counter,RORg inh,Mito fusion yeast,uPA generation,BCR signal inh,a7 integrin act
O=S(=O)(c1ccccc1)N1CCN(C(=S)Nc2ccc(Br)cc2)CC1,n,n,n,n,n,n
CCCCC(=O)NNC(=S)NC(=O)c1ccc(C)cc1,18µM,4.5µM,n,n,u,n
O=C(NC(=S)Nc1ccc2[nH]ncc2c1)c1ccccc1,n,n,n,n,u,n
CC1=C(C)/C(=N\OS(=O)(=O)c2ccccc2)C=CC1=O,2.51µM,2.51µM,n,n,u,n
COc1ccccc1C1=NN(C2=NN=C(N)Cc3ncnn32)C(O)(C(F)(F)F)C1 (stereo not given),n,u,n,n,n,n
O=C(Nc1ccccc1)c1cc(S(=O)(=O)NCc2ccncc2)ccc1Cl,u,u,n,u,n,n
O=C1CCCC(C(C(=O)OCc2ccccc2)C(=O)OCc2ccccc2)C1 (stereo not given),n,n,x,x,x,x
CCC1=NN(C(=O)c2cccc(Br)c2)C(O)(c2ccc(Br)cc2)C1 (stereo not given),n,n[10 µM],n,n,u,n
O=C(COc1ccccc1)Nc1nnc(-c2ccccc2)o1,10µM,10µM,n,n,u,n

# High-throughput results: PubChem, National Center for Advancing Translational Sciences (NCATS)
